The whole screen tested about 5,500 compounds, of which about 2,000 (36%) were called active. About 18% were inconclusive and are not listed. No stated cut-off is given here; in the data, active means normalized growth mostly below about 0.91 (no sharp cut-off); inconclusive means no clear call, values can overlap the other calls; inactive means mostly above about 0.92. This is one part of the list.
Assay: chemical genetic growth profiling, strain panel (AID 1159580);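 further: tested at 20 µM; growth read once vehicle control cultures reached saturation at 30 °C; 1 = growth at the plate median or of vehicle wells; lower values mean less growth of the strain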
Conditions: S. cerevisiae deletion strains, growth OD

Measured: normalized growth

C[C@H]1C2Cc3ccc(O)cc3[C@]1(C)CCN2CC1CC1
inactive: locus YAL040C, strain CLN3, hits give low values 0.994 | locus YCL061C, strain MRC1 (second series), hits give low values 1.01 | locus YDR150W, strain NUM1, hits give low values 1 | locus YDR363W, strain ESC2, hits give low values 1.02 | locus YER002W, strain NOP16, hits give low values 0.988 | locus YGR078C, strain PAC10, hits give low values 1.01 | locus YGR229C, strain SMI1, hits give low values 1.05 | locus YNL153C, strain GIM3, hits give low values 1.02 | locus YNL175C, strain NOP13, hits give low values 1.02 | locus YNL197C, strain WHI3, hits give low values 1.02 | locus YNL224C, strain SQS1, hits give low values 1 | locus YNL322C, strain KRE1, hits give low values 1.02 | locus YOR083W, strain WHI5 (second series), hits give low values 1.04 | locus YPL055C, strain LGE1, hits give low values 1.02 | locus YPL241C, strain CIN2, hits give low values 1.01

O=C(O)CCC(=O)Nc1ccc(S(=O)(=O)Nc2nccs2)cc1
active: locus YCL011C, strain gbp2, hits give low values 0.728
inactive: locus YAL021C, strain ccr4, hits give low values 1 | locus YAL026C, strain drs2, hits give low values 1 | locus YAL030W, strain snc1, hits give low values 1.03 | locus YBL061C, strain skt5, hits give low values 0.994 | locus YBR009C, strain hhf1, hits give low values 1.02 | locus YBR023C, strain chs3, hits give low values 0.993 | locus YBR171W, strain sec66, hits give low values 0.997 | locus YBR231C, strain swc5, hits give low values 0.996 | locus YBR279W, strain paf1, hits give low values 0.989 | locus YCL016C, strain dcc1, hits give low values 0.985 | locus YCL061C, strain MRC1, hits give low values 0.996 | locus YCL069W, strain vba3, hits give low values 1 | locus YCR088W, strain abp1, hits give low values 0.994 | locus YDL005C, strain med2, hits give low values 0.987 | locus YDL040C, strain nat1, hits give low values 0.999 | locus YDR001C, strain nth1, hits give low values 1 | locus YDR069C, strain doa4, hits give low values 1 | locus YDR137W, strain rgp1, hits give low values 0.989 | locus YDR159W, strain sac3, hits give low values 0.922 | locus YDR195W, strain ref2 0.967 | locus YDR297W, strain sur2, hits give low values 1.01 | locus YDR334W, strain swr1, hits give low values 0.989 | locus YDR335W, strain msn5, hits give low values 0.992 | locus YDR392W, strain spt3, hits give low values 0.912 | locus YEL003W, strain gim4, hits give low values 1.02 | locus YEL037C, strain rad23, hits give low values 1.01 | locus YEL061C, strain CIN8 (second series), hits give low values 1.02 | locus YER015W, strain faa2, hits give low values 1 | locus YER016W, strain bim1, hits give low values 0.981 | locus YER111C, strain swi4, hits give low values 1.01 | locus YER155C, strain BEM2 (second series), hits give low values 0.981 | locus YFR010W, strain ubp6, hits give low values 1 | locus YGL167C, strain pmr1, hits give low values 0.995 | locus YGL173C, strain kem1, hits give low values 0.987 | locus YGL227W, strain vid30, hits give low values 0.994 | locus YGL240W, strain doc1, hits give low values 1 | locus YGL253W, strain hxk2, hits give low values 1 | locus YHR013C, strain ard1, hits give low values 0.983 | locus YHR027C, strain rpn1, hits give low values 0.991 | locus YHR030C, strain SLT2, hits give low values 1.04 | locus YHR079C, strain IRE1, hits give low values 1.06 | locus YHR142W, strain chs7, hits give low values 1 | locus YJL092W, strain hpr5, hits give low values 1 | locus YJL095W, strain BCK1 (second series), hits give low values 0.996 | locus YJL095W, strain BCK1, hits give low values 1.01 | locus YJL115W, strain asf1, hits give low values 0.997 | locus YJL129C, strain trk1, hits give low values 0.994 | locus YJL154C, strain vps35, hits give low values 0.99 | locus YJL164C, strain tpk1, hits give low values 0.998 | locus YJL166W, strain qcr8, hits give low values 1 | locus YJL187C, strain SWE1, hits give low values 1.01 | locus YJR066W, strain TOR1, hits give low values 0.998 | locus YKL160W, strain elf1, hits give low values 1.01 | locus YKR026C, strain gcn3, hits give low values 1 | locus YKR091W, strain srl3, hits give low values 0.998 | locus YLL001W, strain dnm1, hits give low values 1.01 | locus YLL026W, hits give low values 0.987 | locus YLL041C, strain sdh2, hits give low values 1.01 | locus YLR027C, strain aat2, hits give low values 1.01 | locus YLR113W, strain HOG1, hits give low values 1.02 | locus YLR221C, strain rsa3, hits give low values 1 | locus YLR258W, strain gsy2, hits give low values 0.993 | locus YLR262C, strain YPT6 (second series), hits give low values 1.01 | locus YLR320W, strain mms22, hits give low values 0.976 | locus YLR342W, strain FKS1, hits give low values 1 | locus YLR357W, strain rsc2, hits give low values 0.991 | locus YLR370C, strain arc18, hits give low values 1 | locus YLR384C, strain iki3, hits give low values 1 | locus YML120C, strain ndi1, hits give low values 1.02 | locus YMR058W, strain fet3, hits give low values 1 | locus YMR125W, strain sto1, hits give low values 0.977 | locus YMR129W, hits give low values 0.977 | locus YMR205C, strain PFK2, hits give low values 0.985 | locus YMR231W, strain pep5, hits give low values 1 | locus YNL071W, strain lat1, hits give low values 1.01 | locus YNL183C, strain NPR1, hits give low values 0.968 | locus YNL209W, strain ssb2, hits give low values 1 | locus YNL248C, strain rpa49, hits give low values 1.02 | locus YNL322C, strain KRE1 (second series), hits give low values 0.966 | locus YNR049C, strain mso1, hits give low values 0.999 | locus YOR001W, strain rrp6, hits give low values 0.998 | locus YOR070C, strain gyp1, hits give low values 0.998 | locus YOR080W, strain dia2, hits give low values 0.987 | locus YOR083W, strain WHI5, hits give low values 0.938 | locus YOR106W, strain vam3, hits give low values 0.979 | locus YOR231W, strain MKK1, hits give low values 1.07 | locus YOR265W, strain rbl2, hits give low values 1.01 | locus YOR270C, strain vph1, hits give low values 1.03 | locus YOR290C, strain snf2, hits give low values 0.984 | locus YPL051W, strain arl3, hits give low values 0.995 | locus YPL078C, strain atp4, hits give low values 0.984 | locus YPL106C, strain sse1, hits give low values 0.944 | locus YPL240C, strain hsp82, hits give low values 0.995 | locus YPL256C, strain CLN2, hits give low values 1.01

— PubChem BioAssay AID1159580 (chemical genetic matrix, 2015)
